# Laboratory results from PubChem BioAssay.
# Active and inactive are the calls of the source. Unless noted, the rule behind the calls is not given here.
# How the values were obtained:
# [1] = compound effects on lung adenocarcinoma cell viability – A549, calcein-AM fluorescence, 48 h, basal, profiling panel (AID 1162); settings: higher = more signal; note: test concentration not given here
# [2] = compound effects on differentiated 3T3-L1 adipocyte viability – cell-based, 3T3-L1 adipocytes, calcein-AM fluorescence, 48 h, basal, profiling panel (AID 1163); settings: 3T3-L1 adipocytes viability, higher = more signal; note: test concentration not given here
# [3] = compound effects on hepatocellular carcinoma cell viability – HepG2, calcein-AM fluorescence, 48 h, basal, profiling panel (AID 1164); settings: higher = more signal; note: test concentration not given here
# [4] = compound effects on multiple myeloma cell viability – MM1S, calcein-AM fluorescence, 48 h, basal, profiling panel (AID 1165); settings: higher = more signal;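 note: viability of MM1S multiple myeloma cells under basal unstimulated conditions; test concentration not given here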
# [5] = calcein-AM signal in unstimulated myeloma cells – cell-based, calcein-AM fluorescence, 48 h, PK04 Diversity Set, profiling panel (AID 1166); settings: RPMI8226 myeloma viability, higher = more signal;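 note: cells grown under basal conditions without added stimulus; test concentration not given here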
# [6] = JC-1 mitochondrial signal, unstimulated HepG2 cells – cell-based, JC-1 fluorescence, 24 h, 100 nL compound, profiling panel (AID 1167); settings: HepG2 mitochondrial potential, higher = more signal; note: test concentration not given here
# [7] = JC-1 mitochondrial signal, unstimulated adipocytes – cell-based, JC-1 fluorescence, 3T3-L1 adipocytes, 24 h, 100 nL compound, profiling panel (AID 1168); settings: JC-1 mitochondrial fluorescence, higher = more signal, called active from +8 up or from −8 down; note: test concentration not given here
# [8] = JC-1 mitochondrial signal, unstimulated myeloma cells – cell-based, JC-1 fluorescence, RPMI8226, 24 h, 100 nL compound, profiling panel (AID 1169); settings: JC-1 mitochondrial potential fluorescence, higher = more signal; note: test concentration not given here
# [9] = JC-1 mitochondrial signal, unstimulated MM1S myeloma – cell-based, JC-1 fluorescence, 24 h, 100 nL compound, profiling panel (AID 1170); settings: MM1S mitochondrial potential, higher = more signal; note: test concentration not given here
# [10] = resazurin metabolic signal in A549 cells – cell-based, resazurin fluorescence, 24 h, PK04 Diversity Set, profiling panel (AID 1171); settings: A549 viability, higher = more signal, called active from +8 up or from −8 down; note: test concentration not given here
# [11] = resazurin metabolic signal in HepG2 cells – cell-based, resazurin fluorescence, 24 h, PK04 Diversity Set, profiling panel (AID 1172); settings: HepG2 viability, higher = more signal; note: test concentration not given here
# [12] = budding yeast growth changes without added modifier – OD600, strain BY4716, 24 h, basal condition, primary screen (AID 1173); settings: S. cerevisiae BY4716 growth, OD600, 24 h; higher = more signal, called active from +8 up or from −8 down
# [13] = viability profiling in MM1S myeloma cells – cell-based, resazurin fluorescence, basal, 24 h, PK04 Diversity Set, profiling panel (AID 1174); settings: higher = more signal, called active from +8 up or from −8 down; note: test concentration not given here
# [14] = biological target: Dihydroorotate dehydrogenase (quinone), mitochondrial (Plasmodium falciparum (isolate 3D7)) (UniProt Q08210); test: inhibition of P. falciparum DHODH – biochemical, C-terminal His tag, absorbance 600 nm, primary screen (AID 1175); settings: PfDHODH enzyme, DCIP absorbance 600 nm; higher = more signal, called active from +8 up or from −8 down;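 note: recombinant parasite enzyme with a five histidine tag at its C terminus; test concentration not given here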
# [15] = inhibition of PAO1 biofilm formation – strain PAO1, LB-PBS medium, absorbance 600 nm, primary screen (AID 1176); note: test concentration not given here; settings: P. aeruginosa PAO1 growth/biofilm, A600, 12 h; higher = more signal
# [16] = growth modulation of vineyard yeast isolate – strain RM11-1a, OD600, basal, 24 h, primary screen (AID 1177);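 note: cultures grown under basal conditions with no added stressor; test concentration not given here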; settings: S. cerevisiae RM11-1a growth, OD600, 24 h; higher = more signal, called active from +8 up or from −8 down
# [17] = growth of efflux-deficient E. coli DRC39 – strain DRC39, OD650, 24 h, E. coli filamentation inducers, primary screen (AID 1178);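 note: growth measured as culture turbidity by optical density at 650 nm; test concentration not given here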; settings: E. coli DRC39 acrAB, higher = more signal, called active from +8 up or from −8 down
# [18] = growth of efflux-deficient E. coli DRC39 – strain DRC39, OD650, 48 h, E. coli filamentation inducers, primary screen (AID 1179);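 note: screen aims at cell division blockers that make cells filament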; settings: E. coli DRC39 delta-acrAB growth, higher = more signal, called active from +8 up or from −8 down
# [19] = viability profiling in RPMI8226 myeloma cells – cell-based, resazurin fluorescence, basal, 24 h, PK04 Diversity Set, profiling panel (AID 1180); settings: higher = more signal;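 note: RPMI8826 multiple myeloma cell line at 5000 cells per well; test concentration not given here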
# [20] = biological target: E3 ubiquitin-protein ligase XIAP (Homo sapiens) (UniProt P98170); test: small molecules binding XIAP protein – biophysical, small-molecule microarray, fluorescence 635 nm, primary screen (AID 1181); settings: higher = more signal;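 note: score merges 667 nm emission and signal to noise over triplicate slides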
# Chain of E3 ubiquitin-protein ligase XIAP (Homo sapiens) (P98170 whole entry, looked up): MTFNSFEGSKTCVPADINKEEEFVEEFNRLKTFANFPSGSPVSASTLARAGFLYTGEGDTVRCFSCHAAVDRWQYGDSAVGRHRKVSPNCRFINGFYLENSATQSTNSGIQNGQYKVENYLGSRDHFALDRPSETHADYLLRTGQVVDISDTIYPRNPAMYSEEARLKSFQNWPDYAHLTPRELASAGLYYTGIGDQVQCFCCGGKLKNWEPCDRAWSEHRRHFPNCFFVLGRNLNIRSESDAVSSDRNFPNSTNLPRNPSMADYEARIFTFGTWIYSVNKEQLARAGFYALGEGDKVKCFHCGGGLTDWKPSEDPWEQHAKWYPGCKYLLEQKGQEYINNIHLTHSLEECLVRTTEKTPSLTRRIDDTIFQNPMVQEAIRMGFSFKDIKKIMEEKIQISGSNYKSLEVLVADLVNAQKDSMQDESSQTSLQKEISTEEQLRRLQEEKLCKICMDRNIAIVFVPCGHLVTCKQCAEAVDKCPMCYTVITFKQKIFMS
# Chain of Dihydroorotate dehydrogenase (quinone), mitochondrial (Plasmodium falciparum (isolate 3D7)) (Q08210 whole entry, looked up): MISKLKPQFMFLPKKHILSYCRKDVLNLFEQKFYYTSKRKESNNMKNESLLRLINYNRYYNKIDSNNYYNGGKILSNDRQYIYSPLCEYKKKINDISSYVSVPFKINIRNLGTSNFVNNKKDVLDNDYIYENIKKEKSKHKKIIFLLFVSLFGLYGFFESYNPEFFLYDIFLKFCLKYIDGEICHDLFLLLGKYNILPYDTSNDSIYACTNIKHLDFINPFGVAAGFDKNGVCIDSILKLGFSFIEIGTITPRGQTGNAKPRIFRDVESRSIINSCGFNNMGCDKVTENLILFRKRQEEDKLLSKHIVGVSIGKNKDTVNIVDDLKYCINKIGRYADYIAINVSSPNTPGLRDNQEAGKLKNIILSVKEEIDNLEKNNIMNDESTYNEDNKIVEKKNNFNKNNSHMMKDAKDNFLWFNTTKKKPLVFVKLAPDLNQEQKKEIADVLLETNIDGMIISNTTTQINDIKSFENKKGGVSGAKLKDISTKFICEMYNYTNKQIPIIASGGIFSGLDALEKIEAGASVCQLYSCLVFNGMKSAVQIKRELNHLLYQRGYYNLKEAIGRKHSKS
Compound,z-score [1],z-score [2],z-score [3],z-score [4],z-score [5],z-score [6],z-score [7],z-score [8],z-score [9],z-score [10],z-score [11],z-score [12],z-score [13],composite z-score [14],z-score [15],z-score [16],z-score [17],z-score [18],z-score [19],composite z-score [20]
[N-]=[N+]=NCc1ccccc1[C@H]1OC(c2ccc(OCCCO)cc2)=N[C@@]1(CCS(=O)(=O)c1ccccc1)C(=O)O,0.0952,0.0313,0.35,0.263,-0.829,-1.24,-1.02 (inactive),-0.278,-0.479,0.355 (inactive),0.086,-1.04 (inactive),-0.389 (inactive),-1.14 (inactive),-0.0304 (inactive),-0.81 (inactive),-0.589 (inactive),-0.336 (inactive),0.0678,0.273
COC(=O)[C@@]1(Cc2ccc(F)cc2)[C@H]2c3cc(C(=O)N4CCCC4)n(CCSCCO)c3C[C@H]2CN1C(=O)c1ccccc1,-0.354,0.75,0.706,-1.58,-0.118,1.3,-1.3 (inactive),-0.00907,-0.303,-0.294 (inactive),-0.704,1.54 (inactive),-0.526 (inactive),0.289 (inactive),0.855 (inactive),1.3 (inactive),-0.405 (inactive),-0.317 (inactive),-0.546,0.0378
C=CCNC(=O)[C@H]1[C@@H]2C(=O)O[C@@H](c3ccccc3)[C@@H](c3ccccc3)N2[C@@H](c2ccc(OCCO)cc2)[C@]12C(=O)N(C(=O)OCCOC)c1ccc(C#CCC(C(=O)OC)C(=O)OC)cc12,1.32,0.0681,0.811,0.495,-0.749,-0.517,0.566 (inactive),-0.82,-1.58,-0.0048 (inactive),-0.181,1.71 (inactive),-0.374 (inactive),0.0899 (inactive),1.5 (inactive),2.76 (inactive),0.321 (inactive),0.475 (inactive),-1.31,0.0899
C=CCNC(=O)[C@@H]1[C@H]2C(=O)O[C@H](c3ccccc3)[C@H](c3ccccc3)N2[C@H](c2ccc(O)cc2)[C@@]12C(=O)Nc1ccc(C#CC3=CCCCC3)cc12,0.0719,0.266,-3.89,-3.35,-4.57,-1.42,1.38 (inactive),-1.15,-1.2,-1.48 (inactive),-0.496,0.233 (inactive),-3.25 (inactive),-0.691 (inactive),1.66 (inactive),1.28 (inactive),-0.33 (inactive),0.254 (inactive),-6.25,0.28
NCCCCCCNC(=O)[C@@H]1C[C@@H]2C(=O)NCC(=O)N2[C@@H]1c1cccc(OCCO)c1,0.51,0.22,1.06,0.604,-0.431,1.14,0.885 (inactive),0.533,0.307,0.678 (inactive),-0.903,-0.277 (inactive),0.717 (inactive),-0.775 (inactive),-0.0617 (inactive),-0.121 (inactive),0.295 (inactive),0.976 (inactive),0.438,-0.213
COc1ccc(-c2cc3c(c(CCc4ccccc4)n2)[Si](C(C)C)(C(C)C)O[C@H]3c2ccccc2)cn1,0.359,-0.724,1.27,-1.82,-2.55,-2.71,-0.904 (inactive),-0.405,-0.622,0.996 (inactive),-0.166,0.871 (inactive),0.694 (inactive),-0.575 (inactive),0.726 (inactive),0.868 (inactive),-1.19 (inactive),-0.893 (inactive),-0.555,-0.12
CC1C2C(CCCO)=CC(C3C(=O)N(C)C(=O)C23)N1Cc1cccc(OC(F)(F)F)c1 (stereo not given),-0.45,0.924,-0.399,-0.83,-0.423,0.779,0.0323 (inactive),0.258,0.675,-0.791 (inactive),-1.25,-2.02 (inactive),-0.244 (inactive),0.131 (inactive),-0.0099 (inactive),0.481 (inactive),0.224 (inactive),-0.0843 (inactive),-0.278,0.245
C=C[C@H](OC)[C@@H](O)c1ccc(OC)c(O)c1,-0.107,-0.678,1.69,-0.166,-0.991,1.26,0.503 (inactive),0.5,0.443,-0.112 (inactive),0.0143,-0.506 (inactive),0.546 (inactive),0.255 (inactive),0.65 (inactive),-0.0878 (inactive),0.37 (inactive),0.905 (inactive),0.252,-0.289
O=C(NCCN1CCOCC1)[C@@H]1c2ccccc2C(=O)N(CC23CC4CC(CC(C4)C2)C3)[C@H]1c1ccc(CO)cc1,-0.0791,1.43,0.45,-0.846,-0.327,2.95,-0.634 (inactive),0.434,-0.388,1.8 (inactive),0.258,-1.18 (inactive),0.631 (inactive),0.533 (inactive),-0.121 (inactive),1.19 (inactive),0.1 (inactive),0.108 (inactive),0.96,0.0593
COCCCNC(=O)[C@@]1(Cc2ccccc2I)c2ccccc2C(=O)N(Cc2ccccc2OC)[C@H]1c1ccc(CO)cc1,0.0588,-0.188,-0.387,-0.686,-1.58,1.44,-0.217 (inactive),-0.533,-0.151,-0.113 (inactive),-0.831,-0.366 (inactive),-0.0499 (inactive),0.671 (inactive),0.18 (inactive),1.06 (inactive),-0.033 (inactive),-0.113 (inactive),0.317,0.0506
COC(=O)[C@]1(Cc2ccccc2N=[N+]=[N-])N=C(c2ccc(OCCCO)cc2)O[C@@H]1c1ccccc1CN=[N+]=[N-],-3.36,-0.677,-5.59,-3.59,-3.98,-1.76,-1.07 (inactive),-1.16,-2.61,-2.26 (inactive),-4.43,1.24 (inactive),-8.15 (active),1.71 (inactive),1.16 (inactive),1.94 (inactive),-0.307 (inactive),-0.609 (inactive),-7.07,-0.0277
CC1C2C(CCCO)=CC(C3C(=O)N(C(N)=O)C(=O)C23)N1Cc1cccc(OC(F)(F)F)c1 (stereo not given),-0.846,-0.528,0.192,-0.486,0.244,-0.632,-0.795 (inactive),0.787,-0.547,-0.13 (inactive),0.0337,-0.837 (inactive),-0.402 (inactive),-0.766 (inactive),0.437 (inactive),-0.369 (inactive),0.0299 (inactive),-0.114 (inactive),-0.907,-0.199
O=C(CS)NCCCCCCNC(=O)[C@H]1C[C@H]2C(=O)NCC(=O)N2[C@H]1c1cccc(OCCO)c1,-0.109,1.18,-0.232,-0.436,-1.09,-0.407,0.225 (inactive),0.211,-0.497,-0.15 (inactive),-0.39,-0.462 (inactive),-0.0674 (inactive),-0.59 (inactive),0.339 (inactive),0.0796 (inactive),0.469 (inactive),-0.814 (inactive),-0.348,0.0269
COC(=O)[C@@]1(Cc2ccccc2)[C@H]2c3cc(C(=O)N(C)C)n(Cc4ccc(Cl)c(C(F)(F)F)c4)c3C[C@H]2CN1C(=O)c1ccccc1,-1.42,0.562,-2.06,-2.56,-4.44,2.34,-1.28 (inactive),-0.968,-1.24,-1.6 (inactive),-1.83,2.32 (inactive),-2.53 (inactive),0.46 (inactive),1.43 (inactive),1.37 (inactive),-1.4 (inactive),-0.744 (inactive),-2.95,0.331
CC1CC/C=C\[C@H]2OC34C=CCN(CCN5CCOCC5)C(=O)[C@H]3N(C(CO)C(C)C)C(=O)[C@@H]4C2C(=O)O1 (stereo not given in full),0.0685,-1.26,0.545,-0.515,0.0582,-0.989,-0.161 (inactive),0.19,-0.308,-0.37 (inactive),-0.137,0.183 (inactive),-0.885 (inactive),-3.11 (inactive),-0.869 (inactive),-0.459 (inactive),0.332 (inactive),0.365 (inactive),-0.465,-0.0172
C=CCNC(=O)[C@@H]1[C@H]2C(=O)O[C@H](c3ccccc3)[C@H](c3ccccc3)N2[C@H](c2ccc(OCCO)cc2)[C@@]12C(=O)N(C(=O)OCCOC)c1ccccc12,-0.514,0.484,0.332,0.374,-0.562,2.15,0.89 (inactive),-1.05,0.332,-0.0659 (inactive),0.0303,1.98 (inactive),-0.522 (inactive),0.659 (inactive),2.69 (inactive),3.16 (inactive),0.446 (inactive),0.282 (inactive),-0.289,0.0623
CC(C)N1C(=O)[C@@]2(Cc3ccccc31)c1ccccc1C(=O)N(Cc1ccccc1C(F)(F)F)[C@H]2c1ccc(CO)cc1,-0.262,0.523,0.133,-0.895,-1.27,-0.77,0.109 (inactive),0.0301,1.03,0.752 (inactive),0.0887,0.407 (inactive),0.0922 (inactive),-18 (active),0.146 (inactive),-0.107 (inactive),-0.0949 (inactive),-0.818 (inactive),0.566,0.0377
CC(C)c1ccc(NN2C(C(O)C3=C[C@H]4C[C@@H](C3)C4(C)C)C=CC3C(=O)N(c4ccccc4)C(=O)C32)cc1 (stereo not given in full),0.0464,-0.395,0.165,-1.16,-1.04,-2.56,-0.401 (inactive),-0.366,0.758,-0.186 (inactive),-1.11,-1.8 (inactive),0.32 (inactive),0.0752 (inactive),0.863 (inactive),0.786 (inactive),-0.326 (inactive),-0.629 (inactive),0.319,0.339
